About 83,000 compounds went through this panel and 20% of them were active in at least one assay; those are over-represented in the sample as a whole.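 Percent growth is the endpoint: 0 to 100 indicates growth inhibition (40 means 60% inhibition), 0 means no net growth, and negative values indicate cell death.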 Unmarked numbers belong to inactive results. Activity calls are given as the source filed them.
Tested on: HS 578T breast
Test: NCI-60 one-dose screen, 48 h (100 = growth as untreated, 0 = no growth, -100 = all killed)
Conditions: 10 µM
Experimental: Growth inhibition of the HS 578T human tumor cell line is measured as a screen for anti-cancer activity. Cells are grown in 96 well plates and exposed to the test compound for 48 hours. Compounds are tested at a single concentration, which is 10^-5 M for most compounds. The reported endpoint is percent growth (GI% or GIPRCNT), where numbers from 0 - 100% represent growth inhibition, and numbers from -100% - 0 represent cell death. For example, a value of 40 represents 60% growth inhibition. A value of 0 means no net growth occurred over the course of the experiment. A value of -40 indicates 40% of cells at the beginning of the experiment died by the end of the experiment. A value of -100 means all cells are dead at the end of the experiment.
NCI-60 Human Tumor Cell Lines Screen was performed using the standard one-dose NCI protocol, which is described in more detail at https://dtp.cancer.gov/discovery_development/nci-60/default.htm.
Compounds with GIPRCNT values below 10 were considered active. Activity score was based on GIPRCNT using the following formula: […]
Score is 0 for GIPRCNT values of 100 or above, 50 for GIPRCNT values of 0, and 100 for GIPRCNT values of -100.

| Structure (SMILES) | growth |
| --- | --- |
| C[C@@H](O)[C@H]1C(=O)N2C(C(=O)O)=C(SC3CN[C@H](C(=O)N(C)C)C3)[C@H](C)[C@H]12 (stereo not given in full) | 102% |
| Cc1cc(Cl)ccc1Nc1nc(C(F)(F)F)ccc1C(=O)N/N=C/c1cccc(O)c1 | -17.5% (active) |
| COc1ccc(-c2nn(-c3cccc(Cl)c3)cc2/C=C2\NC(=S)N(c3ccc(Cl)cc3)C2=O)cc1 | 25.8% |
| COc1ccc(-c2cc(-c3ccc(Cl)cc3)nc(SCCCC(=O)NO)n2)cc1 | 37.9% |
| COc1cc2cc(Oc3ccc(NC(=O)c4ccccc4)cc3)c(C)nc2cc1OC | 57.1% |
| COc1nc2c(c(=O)n1C)CN(c1ccccc1)C(=O)C(C)N2 (stereo not given) | 105% |
| COc1ccc(-c2cc(-c3ccc(Cl)cc3)nc(SCCCC(=O)NO)n2)cc1OC | 29.2% |
| Nc1nc(-c2cccnc2)nc2c1sc(=S)n2-c1ccccc1 | 91.4% |
| CN(C)CCOc1ccc(-c2nc3sccn3c2-c2ccnc(S(C)(=O)=O)n2)cc1 | 101% |
| N#CCc1csc(Cc2ccccc2)n1 | 99.1% |
| NS(=O)(=O)Oc1ccc2c(ccn2C(=O)C23CC4CC(CC(C4)C2)C3)c1 | 109% |
| Cc1ccc(C(=O)C2C(=O)C3CCC2C3)cc1 (stereo not given) | 106% |
| CC(=O)OC1C=CC(OC(C)=O)O1 (stereo not given) | 87.4% |
| Cc1ccc(N=Nc2ccccc2)cc1 | 103% |
| C1CN(CC2CCC(CN3CCOCC3)O2)CCO1 (stereo not given) | 104% |
| COc1cccc(-c2nc3sccn3c2-c2cccc(S(C)(=O)=O)c2)c1 | 99.3% |
| COc1ccc2c(c1)C(CC(=O)NN)CCC2 (stereo not given) | 102% |
| CC(=O)N[C@H](C(=O)N[C@@H](CCCNC(=N)N)C(=O)N[C@@H](CCCCN)C(=O)N[C@@H](CCCNC(=N)N)C(=O)N[C@]1(C)CCCCCC/C=C\CCC[C@@](C)(C(=O)N[C@@H](CCCNC(=N)N)C(=O)N[C@@H](CCC(=O)O)C(=O)N[C@@H](CC(C)C)C(=O)N[C@H](C(=O)N[C@@H](CCC(=O)O)C(N)=O)C(C)C)NC(=O)[C@H](CCC(N)=O)NC(=O)[C@H](CC(C)C)NC(=O)[C@H](CC(C)C)NC(=O)[C@H](CCCNC(=N)N)NC(=O)[C@H](CCCNC(=N)N)NC(=O)[C@H](CC(C)C)NC1=O)C(C)C | -33.9% (active) |
| COc1ccc(-c2nn(-c3cccc(Cl)c3)cc2-c2nc(N)[nH]c(=O)c2C#N)cc1 | 76.6% |
| CC[C@@H](C(=O)[C@H](C)[C@H](O)[C@@H](C)[C@H]1O[C@H]([C@@H](CC)C(=O)N(CC)CC)CC[C@H]1C)C1O[C@]2(C=C[C@@H](O)[C@]3(CC[C@@](C)([C@H]4CC[C@](O)(CC)[C@H](C)O4)O3)O2)[C@H](C)C[C@@H]1C (stereo not given in full) | 24.1% |

| Structure (SMILES) | growth |
| --- | --- |
| CS(=O)(=O)c1nccc(-c2c(-c3cccc(OCCc4ccccc4)c3)nc3sccn23)n1 | 92.4% |
| Cc1cc(CC(C)CC(C)(C)C)n(O)c(=O)c1 (stereo not given) (tested in a mixture with another compound) | 62.8% |
| CCOS(=O)(=O)c1c(C(C)C)cc(C(C)C)cc1C(C)C | 103% |
| C=C/C(C)=C/C[C@]1(C)[C@H](C)[C@@H](OC(=O)CCC)[C@H](O)[C@@]23C(=C[C@H](OC)C[C@@H]12)[C@@H](OC(=O)CCC)O[C@H]3OC(C)=O | -31.5% (active) |
| O=C(NCCCNS(=O)(=O)c1ccc(Cl)cc1)Nc1ccc(-n2cc(-c3ccncc3)c(-c3ccc(Cl)c(O)c3)n2)cc1 | 40.9% |
| CC1CCCC(C(=O)O)C1C(=O)O (stereo not given) | 95.4% |
| CN(C)CCN(Cc1ccccc1)c1ccc2ccccc2n1 | 92.4% |
| N#Cc1c(-c2ccc(Cl)cc2)n(O)c2ccccc12 | -21.6% (active) |
| Clc1nc2ccc(Br)cc2cc1-c1nc2ccccc2[nH]1 | 47.8% |
| CC(C)(C)OC(=O)N1CCc2c(sc3ncnc(N/N=C/c4ccccc4Br)c23)C1 | 98.7% |
| CCN1CC(CCN2CCOCC2)C(C(c2ccccc2)c2ccccc2)C1=O (stereo not given) | 104% |
| CCn1cc(CNc2ccc(C(=O)Nc3ccc4ccccc4c3)cc2)c(C)n1 | 105% |
| C=CCn1c(SCC(=O)Nc2ccc(C(=O)/C=C/c3ccc(OC)cc3)cc2)nnc1-c1ccc(OC)c(OC)c1 | 86.4% |
| CCCCC1(O)CCCCC1 | 98.1% |
| Cc1ccccc1N1C(=O)c2cc(S(N)(=O)=O)c(Cl)cc2NC1C (stereo not given) | 111% |
| CN1C(=O)C2(Nc3cc(Cl)ccc3S2)c2cc(Cl)ccc21 (stereo not given) | 91.1% |
| COc1ccc(/C=C2\CCCC3=C2N=C2SC(C)=CN2C3c2ccc(OC)cc2)cc1 (stereo not given) | 91% |
| O=C(CCC(C(=O)c1ccccc1)c1ccccc1)c1ccccc1 (stereo not given) | 80.1% |
| CS(=O)(=O)c1nccc(-c2c(-c3ccc(OCCc4ccccc4)cc3)nc3sccn23)n1 | 87% |
| Cc1ccc(NCCN(C)CC(C)O)c2c(=O)c3ccc(Cl)cc3sc12 (stereo not given) | 58.6% |
